Experimental data from the supplement of paper PMC3545927.
Some of the results follow. The true hit rate is not given.

Target: furin, P09958
Assay: furin cleavage Z-score vs untreated control; higher = more cleavage, active = 3.5 or more, inactive = 1 or less, 8 variable residues between constant flanks
How it was run: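 Magnetic beads held 8-mer peptides by the N-terminus, each fused to a cDNA oligonucleotide, and purified furin was added for 7.5, 15 or 30 min. Released DNA was sequenced after PCR adapter tagging. The cleavage Z-score is the log count relative to furin-free reactions, lowess-adjusted and divided by median absolute deviation.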
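Also: purified furin at 1:10 enzyme:substrate in 50 mM HEPES pH 7.5.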

furin, P09958, sequence (P09958 whole entry): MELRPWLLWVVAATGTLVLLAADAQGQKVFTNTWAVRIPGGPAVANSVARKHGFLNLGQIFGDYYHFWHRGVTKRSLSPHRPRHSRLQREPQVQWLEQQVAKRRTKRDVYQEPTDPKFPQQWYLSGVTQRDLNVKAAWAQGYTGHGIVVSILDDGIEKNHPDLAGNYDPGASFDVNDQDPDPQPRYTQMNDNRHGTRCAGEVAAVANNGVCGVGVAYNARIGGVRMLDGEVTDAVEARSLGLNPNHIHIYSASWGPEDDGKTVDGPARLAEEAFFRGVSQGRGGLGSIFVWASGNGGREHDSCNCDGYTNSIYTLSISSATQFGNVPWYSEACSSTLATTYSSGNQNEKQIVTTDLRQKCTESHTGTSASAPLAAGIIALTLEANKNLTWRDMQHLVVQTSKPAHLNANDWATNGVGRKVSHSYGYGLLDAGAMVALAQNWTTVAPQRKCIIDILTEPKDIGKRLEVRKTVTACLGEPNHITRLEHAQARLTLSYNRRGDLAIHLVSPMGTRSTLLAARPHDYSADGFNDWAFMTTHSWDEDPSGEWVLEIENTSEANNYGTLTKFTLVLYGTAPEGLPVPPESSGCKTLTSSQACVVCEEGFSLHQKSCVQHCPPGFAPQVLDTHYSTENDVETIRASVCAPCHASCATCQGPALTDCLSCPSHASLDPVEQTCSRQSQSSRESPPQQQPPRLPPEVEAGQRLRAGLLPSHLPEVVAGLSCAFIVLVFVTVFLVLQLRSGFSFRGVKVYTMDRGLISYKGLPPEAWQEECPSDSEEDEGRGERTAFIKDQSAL

Row | Sequence | furin cleavage Z-score (7.5 min) | furin cleavage Z-score (15 min) | furin cleavage Z-score (30 min)
1 | CADRLQVLDSAGNASASA [HC1398] | 1.26 | 0.665 (inactive) | 0.144 (inactive)
2 | CAQFKQKALGAGNASASA [HC1024] | 0.453 (inactive) | -0.904 (inactive) | 0.989 (inactive)
3 | CANCGYRRCRAGNASASA [HC1507] | -0.406 (inactive) | -0.477 (inactive) | 0.265 (inactive)
4 | CAPLNVRGGRAGNASASA [HC592] | -0.486 (inactive) | 0.851 (inactive) | 0.124 (inactive)
5 | CAPVSARRGRAGNASASA [HC661] | 3.67 (active) | 2.35 | 2.39
6 | CAECVTSTWVAGNASASA [HC2180] | 0.903 (inactive) | 2.44 | 0.32 (inactive)
7 | CAGVPCHRPSAGNASASA [HC2316] | 0.883 (inactive) | -1.9 (inactive) | 1.03
8 | CAGKSRLKKSAGNASASA [FS-429] | 3.94 (active) | 3.83 (active) | 4.7 (active)
9 | CAGPARPWKSAGNASASA [FS-127] | 0.451 (inactive) | -1.62 (inactive) | -1.1 (inactive)
10 | CARPSRLKKFAGNASASA [FS-290] | -0.934 (inactive) | -0.739 (inactive) | -0.88 (inactive)
11 | CAGVARVRKSAGNASASA [FS-169] | 7.76 (active) | 6.48 (active) | 7.18 (active)
12 | CAGRARCYRSAGNASASA [FS-786] | 5.83 (active) | 5.27 (active) | 4.62 (active)
13 | CAGPADGMVSAGNASASA [HC667] | 0.24 (inactive) | 0.132 (inactive) | -1.59 (inactive)
14 | CASVNRNKKSAGNASASA [FS-875] | -0.482 (inactive) | -0.223 (inactive) | 1.34
15 | CAGVARFYRSAGNASASA [FS-661] | 6.6 (active) | 7.47 (active) | 8.24 (active)
16 | CASTQCSAHLAGNASASA [HC2522] | 1.38 | 0.361 (inactive) | 0.641 (inactive)
17 | CASPDAELIEAGNASASA [HC1271] | -0.191 (inactive) | -1.02 (inactive) | -2.02 (inactive)
18 | CASTPCSAHDAGNASASA [HC2571] | -1.23 (inactive) | -0.24 (inactive) | -0.964 (inactive)
19 | CAFNILGGWVAGNASASA [HC1065] | -0.849 (inactive) | -1.69 (inactive) | 0.522 (inactive)
20 | CATQTVDFSLAGNASASA [HC890] | 0.518 (inactive) | 0.088 (inactive) | -1.06 (inactive)
21 | CAIVCCSMSYAGNASASA [HC1984] | 0.599 (inactive) | 0.44 (inactive) | 1.09
22 | CAVVCCSMVYAGNASASA [HC2070] | 1.39 | -0.784 (inactive) | -0.578 (inactive)
23 | CAVEAQLHVWAGNASASA [HC587] | 0.261 (inactive) | 1.76 | 0.118 (inactive)
24 | CAEVPCHRKSAGNASASA [HC2394] | 0.666 (inactive) | 1.67 | 0.974 (inactive)
25 | CAGMIRVRKSAGNASASA [FS-244] | 9.53 (active) | 9.46 (active) | 8.14 (active)
26 | CACPGRPWKSAGNASASA [FS-645] | 0.174 (inactive) | 0.632 (inactive) | -1.05 (inactive)
27 | CAGKPRVRKSAGNASASA [FS-160] | 11.6 (active) | 11.6 (active) | 7.27 (active)
28 | CAQSLRQRKSAGNASASA [FS-915] | 0.195 (inactive) | 0.0646 (inactive) | 0.773 (inactive)
29 | CAPAEILRKSAGNASASA [HC1296] | -1.4 (inactive) | -0.0107 (inactive) | -2.04 (inactive)
30 | CAGPARSHRSAGNASASA [FS-1525] | 2.6 | 5.21 (active) | 5.09 (active)
